Measurements as given in PubChem BioAssay AID588518 (NMMLSC, 2011).
Screen size: about 1,700 compounds; about 20 (1%) were called active. The full list was thinned out, with actives kept by preference. Unmarked numbers belong to inactive results. Rule as the data show it: active = inhibition above about 26%; inactive = the rest.

These compounds were tested on Candida albicans multidrug efflux pump MDR1 (expressed in S. cerevisiae AD1-8u) (assay: inhibitors of Candida albicans Mdr1 efflux, confirmation, flow cytometry, singleplex, Cherry Pick1 set (AID 588518;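 also: 0% = DMSO vehicle and 100% = reference inhibitor; higher means more Nile Red retained so more efflux inhibition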)). Details: S. cerevisiae AD/CaMDR1, Nile Red efflux, at 10 µM, stronger effect = higher value.

| Compound | inhibition |
| --- | --- |
| O=C(Cc1ccc(Br)cc1)N1CCN(c2ccccn2)CC1 | -0.14% |
| O=C(OCc1ccc(-c2ccccc2)cc1)c1cccc(O)c1 | -0.19% |
| CCn1c(/C=C/c2ccc([N+](=O)[O-])o2)nc2ccccc2c1=O | 1.88% |
| CCOc1ccccc1/C=c1\sc2nc(-c3ccco3)nn2c1=O | 0.22% |
| O=C(CNC(=O)c1ccc(-c2ccccc2)cc1)OCc1ccc(Cl)cc1 | 0.01% |
| Cc1nn(C)cc1C(=O)Nc1ccccc1Br | -0.15% |
| Cc1ccc(/C=C(\C#N)C(=O)Nc2cccc3ncccc23)o1 | -0.29% |
| CN=C(c1ccccc1)c1c(C)cccc1C | -0.14% |
| O=C(/C=C/c1c(Cl)cccc1Cl)NCc1ccccc1 | 0.02% |
| CCCCCCCCCCCCCCCC(=O)OC/C=C(C)/C=C/C=C(C)/C=C/C1=C(C)CCCC1(C)C | -0.1% |
| CCOC(=O)CNC(=O)CSc1nnnn1-c1cc(C)ccc1C | -0.31% |
| Cc1csc(NC(=O)c2ccc(-c3ccc(Cl)cc3Cl)o2)n1 | 0.14% |
| NNC(=O)COc1ccc(C2SCCS2)cc1 | -0.31% |
| Cc1ccc(Cn2c(C)nc3c(c2=O)c2nc4ccccc4nc2n3Cc2ccco2)cc1 | 0.02% |
| CC1CCc2c(sc(NC(=O)c3ccc(Cn4cc(Br)cn4)o3)c2C(N)=O)C1 (stereo unspecified) | -0.1% |
| O=C(Cn1c(COc2ccccc2)nc2ccccc21)Nc1cc(Cl)c(Cl)cc1Cl | 0.02% |
| COc1ccc(C(=O)C2CCCN(Cc3cccn3-c3ccccn3)C2)c(C)c1 (stereo unspecified) | -0.17% |
| CCOC(=O)c1c(NC(=S)NC(=O)c2ccco2)sc2c1CCCC2 | -0.19% |
| CC(/C=C/c1ccccc1)=N\NC(=O)C1CC1(C)c1ccccc1 (stereo unspecified) | -0.16% |
| COc1ccc(/C=C(\C#N)c2c[nH]c3ccccc23)cc1 | 0.1% |
| Cc1ccc2[nH]c3c(=O)n(CC(=O)NCCc4ccc(Cl)cc4)ncc3c2c1 | -0.13% |
| COc1cccc(NC(=O)CN(C)C(=O)/C=C/c2cc(OC)ccc2OC)c1 | -0.16% |
| Cc1ccc(N=C2NC(=O)/C(=C/C=C/c3ccco3)S2)cc1C | 0.12% |
| O=C(NCc1ccccc1)C(=O)NCC1OCCN1S(=O)(=O)c1ccc(Br)cc1 (stereo unspecified) | -0.13% |
| Cc1cc(C(=O)Nc2ccc(C)c(S(=O)(=O)N3CCOCC3)c2)c2ccccc2n1 | -0.31% |
| O=C(Nc1ccc(NC(=O)c2cccs2)cc1)c1ccc2ccccc2c1 | 0.05% |

| Compound | inhibition |
| --- | --- |
| Cc1cc(/C=N/NC(=O)CC2(C)OCCO2)c(C)n1-c1ccc(Cl)c(Cl)c1 | 0.16% |
| COc1ccc(C(=O)NC2CC(C)(C)Cc3c2cnn3-c2ccccc2)c(OC)c1 (stereo unspecified) | -0.03% |
| O=C1NC(=O)C2C1C(c1ccc([N+](=O)[O-])cc1)=NN2Cc1ccccc1 (stereo unspecified) | 0.35% |
| COc1ccccc1CSc1ncc(-c2ccc([N+](=O)[O-])cc2)[nH]1 | -0.17% |
| CC[n+]1cc(C)ccc1/C=C/c1ccc(N(C)C)cc1 | 10.7% |
| Cc1ccc(OCc2cc(C(=O)N(C)CCc3ccccc3)no2)cc1C | -0.03% |
| Cc1c(CCOC(=O)CC23CC4CC(CC(C)(C4)C2)C3)sc[n+]1Cc1ccc([N+](=O)[O-])cc1 | -0.01% |
| CCOc1ccc(C2/C(=C(/O)c3ccc4c(c3)CC(C)O4)C(=O)C(=O)N2CCCn2ccnc2)cc1 (stereo unspecified) | 0.05% |
| COc1ccc(C(=O)NC2CCCc3c2cnn3-c2cccc(C)c2C)c(OC)n1 (stereo unspecified) | -0.16% |
| C[n+]1ccc(/C=C/c2c[nH]c3ccccc23)cc1 | 5.81% |
| O=C(CCCCCn1c(=O)[nH]c2ccccc2c1=O)NCCc1c[nH]c2ccccc12 | -0.03% |
| Cc1cc(C)cc(NC(=O)C(OC(=O)c2ccc(O)cc2)c2ccccc2)c1 (stereo unspecified) | -0.15% |
| Cc1ccc(Cn2nnc3c(=O)[nH]c(C4CCN(S(=O)(=O)/C=C/c5ccccc5)CC4)nc32)cc1 | -0.18% |
| CN1CCN(S(=O)(=O)c2ccc(NC(=S)NC(=O)C3CC3)cc2)CC1 | -0.06% |
| CCc1ccc(NC(=O)Cn2ncn3c(cc4ccccc43)c2=O)cc1 | -0.1% |
| C/C(N)=C(/C#N)C(=O)COC(=O)c1cc(-c2cccc(Br)c2)nc2ccccc12 | -0.13% |
| CN(C)S(=O)(=O)c1cc(C(=O)Nc2ccn(C)n2)c(Cl)cc1Cl | -0.29% |
| COc1ccccc1NC(=O)C1CCCN1S(=O)(=O)c1ccc(Cl)cc1 (stereo unspecified) | -0.11% |
| Cc1nn(C)cc1N1C(=O)c2cccc3c(N)ccc(c23)C1=O | 0.11% |
| C=CCC[C@@H](Cc1ccc(F)cc1)C(=O)OC[C@H](Cc1c[nH]c2ccccc12)NC(=O)[C@@H](CC=C)CC(=O)N(CCO)Cc1ccccc1 | 56.2% (active) |
| CCOc1ccc(/C=C2\SC(=S)N(NC(=O)c3ccncc3)C2=O)cc1OC | -0.14% |
| CCCCN1C(=O)/C(=C/C=C2/C=Cc3ccccc3N2CC)SC1=S | -0.28% |
| O=C(CSc1nnc(-c2cccnc2)n1Cc1ccco1)c1ccc(Cl)c(Cl)c1 | 0.13% |
| O=C(Cc1ccccc1)NCC1OCCc2ccccc21 (stereo unspecified) | -0.13% |
| Cc1cccc(NC(=O)COc2ccccc2C)n1 | -0.06% |
| Cc1oc2cc3oc(=O)ccc3cc2c1C | -0.03% |

| Compound | inhibition |
| --- | --- |
| CCOc1ccc2nc(Cl)c(C3CC(c4ccccc4)=NN3C(=O)c3cccs3)cc2c1 (stereo unspecified) | 0% |
| COc1ccc(-c2sc3ccccc3c2-c2ccc(OCCN3CCOCC3)cc2)cc1 | 0.1% |
| CCCc1nc(N2CCN(C)CC2)c2sc(=S)n(-c3ccccc3)c2n1 | -0.01% |
| CCCCOc1ccc(C(=O)NCC(=O)OCC(=O)c2c(N)n(C)c(=O)n(C)c2=O)cc1 | -0.28% |
| Cc1ccc2c(c1)NC(=O)[C@@]1(C)[C@@H](c3ccccc3)[C@H]3COc4ccc(Cl)cc4[C@@H]3N1C2=O | -0.01% |
| Cc1nc2c(C(=O)NCc3ccc4c(c3)OCO4)c[nH]n2c(=O)c1Cc1ccccc1F | -0.28% |
| COc1ccc2[nH]c3c(C)c4cc[n+](C)cc4c(C)c3c2c1 | 0.07% |
| COc1ccc(NC(=S)N2CCc3cc(OC)c(OC)cc3C2)cc1 | -0.21% |
| COc1ccc(S(=O)(=O)N2CCOC2CNC(=O)C(=O)NCc2ccc(F)cc2)cc1 (stereo unspecified) | 0.32% |
| CC(C)C(=O)N1CCC2(CC1)Oc1ccc(F)cc1C(=O)C21CC(c2ccccc2)=NO1 (stereo unspecified) | 45.9% (active) |
| CCCCCC(=O)Nc1ccc(C(=O)N/N=C/c2ccc([N+](=O)[O-])cc2)cc1 | -0.14% |
| COc1ccccc1/C=C/C=N/n1c(-c2ccc(Cl)cc2Cl)n[nH]c1=S | 0.32% |
| CCNC(=O)c1c(O)c2cccc3c2n(c1=O)CC3 | -0.2% |
| CC12CCC(C(=O)N(c3cccc(Cl)c3)C1=O)C2(C)C (stereo unspecified) | -0.13% |
| O=S(=O)(c1ccccc1)N1CCc2ccccc21 | 0.11% |
| O=C(CN1C(=O)C2C3CCC(C3)C2C1=O)Oc1ccc2ccccc2c1 (stereo unspecified) | 0.12% |
| CSCCC(NS(=O)(=O)c1ccc(C)cc1)C(=O)N1CCCC1 (stereo unspecified) | -0.25% |
| COc1ccc2sc(-c3ccccc3OC)c(-c3ccc(OCCN4CCCC4)cc3)c2c1 | 5.13% |
| CCNc1c(NS(=O)(=O)c2ccc(C3CCCCC3)cc2)c(=O)oc2ccccc12 | -0.16% |
| CCCc1nnc(SCC(=O)Nc2ccc(C(=O)OCC)cc2)o1 | 0.19% |
| CSCCC(NC(=O)COc1ccccc1)C(=O)OCCOc1ccc(Br)cc1 (stereo unspecified) | -0.39% |
| COc1cccc(-c2sc3ccc(OC)cc3c2-c2ccc(OCCN3CCCCC3)cc2)c1 | 20.7% |
| CC(/C=N/NC(=O)c1cc(-c2ccc3ccccc3c2)n[nH]1)=C\c1ccco1 | -0.25% |
| COc1ccc(C(=O)NC(=S)Nc2ccc(N3CCCC3)cc2)cc1OC | -0.18% |
